Pf growth 48h: P. falciparum growth inhibition at 48 hours (one generation); P. falciparum luciferase growth in erythrocytes, 48 h; Potency, µM (highest dose often 28.7 µM), for the others: top-dose activity change, negative = inhibition, hits mostly inhibitors; 310,000 tested, 5.9% active; note: potency is the fitted concentration of half-maximal effect; % is set by controls: 0 for no effect and ±100 for the full control effect
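In quantitative HTS format, infected erythrocytes bearing luciferase-reporter parasites were treated for a single generation at 37 C. Luminescence after adding detection reagent served as the growth measure.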
HCV inhibitor: HCV inhibition | Huh7.5.1 HCVcc-Cre infection, luciferase reporter, 44 h | Potency, µM (top dose mostly 41.8 µM), for inactives: top-dose activity change, negative = inhibition, most hits filed as inhibitors | 340,000 tested, 3.4% active; note: potency is the fitted concentration of half-maximal effect; % is set by controls: 0 for no effect and ±100 for the full control effect
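Cells seeded at 1,000/well and cultured 4 h, then compounds added followed by HCVcc-Cre virus (~0.5 moi). After 44 h further culture, luciferase substrate was added, plates held 15 min at room temperature, and luminescence read for 15 sec.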
Shiga inhibitor: Shiga toxin inhibition; Vero cells, Shiga toxin protein synthesis inhibition reporter; inhibition, % at 38.7 µM; 290,000 tested, 9.2% active; in the data active = inhibition mostly above about 28%, no sharp cut-off; inactive = mostly below about 43%; note: 0% is about no effect
Pf growth 96h: inhibits malaria parasite growth, 96 h; 320,000 tested, 6.9% active; P. falciparum luciferase reporter growth, 96 h; AID 504834; Potency, µM (titrated, usually from 28.7 µM), inactives show top-dose activity change, negative = inhibition, actives largely listed as inhibitors; note: potency is the fitted concentration of half-maximal effect; % is set by controls: 0 for no effect and ±100 for the full control effect
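Erythrocytes infected with luciferase-expressing P. falciparum were dispensed at 2% hematocrit and 0.05% parasitemia (final), then incubated with compounds 96 hours at 37 C in 5% CO2. Luminescence after detection reagent addition reported growth.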
HCMV antiviral: human cytomegalovirus inhibition; 410,000 tested, 4.5% active; activity change, negative = inhibition, % at 57.5 µM; HFF cells, HCMV-luciferase reporter, 72 h; stronger effect = lower value; in the data active = activity change below about -60%; inconclusive = no clear call, values can overlap the other calls; inactive = above about -39%; note: % is set by controls: 0 for no effect and ±100 for the full control effect
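Compounds were evaluated in HFFs infected with an HCMV luciferase reporter virus (MOI 1 PFU/cell). Luciferase in lysates collected 72 h post infection served as the replication measure.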
Cycloheximide cs: counter-screen for Shiga toxin inhibitors: cycloheximide protein synthesis inhibition. cell reporter, cycloheximide protein synthesis inhibition counterscreen. max response, %. 300,000 tested, 12% active. AID 2314; in the data active = max response mostly above about 13%, no sharp cut-off; inactive = mostly below about 14%; note: read at 38.3 µM for the half of the compounds with a filed dose; 0% is about no effect
Starred values were filed as active, the others as inactive; ? = inconclusive; nt = no result given; [ ] = another dose, or the depositor's remark. Only some compounds are listed: those with a hit (about 21% of all), similar ones and a draw of the others. Unless noted, calls come from the whole dose curve; as a rule, active = well fitted inhibition curve with a large enough effect; inconclusive = small, poorly fitted or top-dose-only effect, or another doubt; inactive = no such curve, though single readings can be large or run the other way.

SMILES	Pf growth 48h	HCV inhibitor	Shiga inhibitor	Pf growth 96h	HCMV antiviral	Cycloheximide cs
COc1ccc(C(=O)Nc2ccncc2)cc1[N+](=O)[O-]	8.3µM*	0%	7	41%	35	5
Cc1ccc2c(c1C)NC(=O)C21N2CCCC2C(C(=O)c2ccc3ccccc3c2)C12C(=O)Nc1ccccc12 (stereo not drawn)	9.3µM*	?	39	9.3µM*	-35	56*
CCN(CC)CCn1c2c(c(SCC(=O)Nc3ccc4c(c3)OCCO4)nc1=O)CCCC2	?	0%	nt	2.9µM*	-15	nt
COc1cccc(NC(=O)Nc2nnc(COCCO)s2)c1	nt	nt	nt	nt	-29	nt
Cc1ccc(-c2nc3c(c(SCC(=O)Nc4cccc(C(=O)O)c4)n2)Cc2cccc(C)c2O3)cc1	-12%	nt	nt	3%	nt	nt
Cc1onc(-c2ccccc2)c1C(=O)N/N=C/c1cc(Br)c(O)c(Br)c1	1%	-15%	-4	16%	2	-3
COc1ccc2c(c1)C1=C(CC2)C(c2ccc(C)cc2)NC(=S)N1 (stereo not drawn)	?	11µM*	8	-1%	?	-5
COc1ccc(Cl)cc1C(=O)Nc1ccncc1	-23%	?	-4	-19%	52	-2
Cc1ccc(F)cc1NCC(=O)Nc1ccc(Br)cc1	59%	10%	58*	115%	-33	31*
CCOCC(=O)Nc1ccc2c(c1)N(S(=O)(=O)c1cccs1)CCC2	?	3%	nt	0%	-17	nt
Cc1ccc(Cl)cc1N(CC(=O)NCc1ccccc1)S(C)(=O)=O	5%	15%	-4	-37%	41	2
Cc1nn2cc(-c3ccccc3)nc2[nH]c1=O	?	6%	21	0.66µM*	-11	12
O=C(N/N=C/c1ccccc1OC(=O)N1CCOCC1)c1cccs1	14%	7%	47	?	-27	35*
O=C(N/N=C/c1ccc([N+](=O)[O-])o1)c1ccc(O)cc1	1.7µM*	25µM*	76	1µM*	-93*	16
O/N=C/c1cccc[n+]1CCCCCC[n+]1ccccc1/C=N/O	?	19%	-10	?	25	-2
CCC(=O)N1CCC1(C)C(=O)Nc1ccc2scnc2c1 (stereo not drawn)	nt	nt	nt	nt	9	nt
COC(=O)c1ccc2nc(-c3ccco3)c(Cc3ccccc3OC)n2c1	nt	nt	nt	nt	9	nt
O=C(CN1CCOCC1)Nc1ccc(Br)cc1	nt	15%	14	32%	61	12
Cc1ccc(Sc2ccc(NC(=O)CCl)cc2)cc1C	1.5µM*	?	18*	0.83µM*	27	11*
Fc1ccc2[nH]c3c(c2c1)CN(C(=S)NCc1ccccc1)CC3	?	?	14	-25%	2	8
CC1CCCCN1CC(O)COCc1ccccc1 (stereo not drawn)	-15%	15%	2	-7%	?	7
O=C(O)CSCC(=O)N1CCN(S(=O)(=O)c2cc(Cl)cc(Cl)c2)CC1	-5%	7%	-6	15%	-12	-1
CCC1=C(c2ccc(C)cc2)S(=O)(=O)N=C1N1CCC(C(=O)NCc2ccc(C)cc2)CC1	nt	nt	nt	nt	9	nt
COc1ccc(NC(=O)c2ccccc2O)c(OC)c1	nt	-20%	88*	?	128	51*
O=C(CN1C(=O)c2ccccc2S1(=O)=O)c1ccc(F)cc1	53%	9%	-12	475%	-67*	-6
SMILES	Pf growth 48h	HCV inhibitor	Shiga inhibitor	Pf growth 96h	HCMV antiviral	Cycloheximide cs
O=C(NC1CCCCC1)c1ccc(S(=O)(=O)c2ccccc2)cc1	-27%	13%	7	?	-3	-1
O=[N+]([O-])c1nn(-c2ccc(Cl)cc2)n(O)c1=NCc1ccccc1Cl	0%	-11%	74*	44%	44	35*
c1ccc(-c2noc(-c3cccnc3)n2)nc1	134%	6%	80*	nt	147	42*
CSC(=Nc1ccccc1)N=C(SCc1ccccc1)N(C)C	nt	?	nt	nt	-101*	nt
CC1=C(c2ccc(Cl)cc2)S(=O)(=O)N=C1N1CCC(C(=O)NCCc2ccco2)CC1	nt	nt	nt	nt	-4	nt
O=C(N1CCOCC1)C1(c2ccccc2)CCCCC1	-3%	-6%	-14	17%	-19	-2
COc1ccc(N=C/C=C2\C=C(c3ccccc3)OC(C)(C)O2)cc1	?	?	44	?	-11	17*
CC(C)[C@@]1(NC(=O)[C@@H]2C[C@@H]3c4cccc5[nH]cc(c45)C[C@H]3N(C)C2)O[C@@]2(O)[C@@H]3CCCN3C(=O)[C@H](Cc3ccccc3)N2C1=O	1.9µM*	4%[8.37 µM]	-3	1.9µM*	39	-2
O=C(CSc1nnc2scc(-c3ccccc3)n12)c1ccc2c(c1)OCCO2	nt	15%	-18	2.1µM*	23	-4
CC(C)C(=O)Nc1ncc(Cc2cccc(Cl)c2)s1	-14%	-9%	-17	4%	-69*	12
COC(=O)[C@]12CCCCC=C1N(Cc1ccco1)C(=O)[C@H](CC(=O)NCc1ccc(OC)c(OC)c1)C2	nt	nt	nt	nt	-7	nt
COC(=O)[C@]1(Cc2ccccc2)N[C@H](c2ccc(-c3ccc(OC)cc3)cc2)[C@@H]2C(=O)N(C)C(=O)[C@@H]21	?	21%	nt	?	-9	nt
Cc1cccc(OCC(=O)Nc2nc(-c3ccncc3)cs2)c1	-9%	-2%	nt	7%	-28	nt
Cc1ccccc1CN1CCN(C(=O)c2ccco2)CC1	-14%	17%	36	123%	59	33*
CN(c1ccccc1)S(=O)(=O)c1cccc(NC(=O)CSc2ncn[nH]2)c1	16%	?	-11	6%	-68*	-1
CCCc1cc2c(=O)c(-c3ccc4c(c3)OCCO4)coc2cc1OS(C)(=O)=O	91%	10µM*	45*	?	-60*	56*
O=C(Nc1ncc(Cc2cccc(Cl)c2)s1)C1CCCO1 (stereo not drawn)	111%	-5%	116*	101%	-14	69*
O=C(CCCC(=O)Nc1cccc(Br)c1)N/N=C/c1cc([N+](=O)[O-])ccc1O	10µM*	0%	4	34%	20	1
O=C(Cc1csc(-c2ccc(F)cc2)n1)Nc1cccc(S(=O)(=O)NC2=NCCC2)c1	-29%	1%	nt	6.6µM*	?	nt
O=C(Cc1ccc(Br)cc1)NNC(=O)c1cccs1	nt	4%	nt	nt	?	nt
Cc1cc(Cl)cc2c(N=Nc3ccccc3C(=O)O)c(O)[nH]c12	?	3%	13	5%	4	7
COc1ccc(C(=O)NCCC(=O)N2CCC3(CC2)NCCc2[nH]cnc23)cc1	13%	3%	-7	?	0	-7
NC(=O)CC(NC(=O)c1ccc(Br)cc1)c1ccc(N2CCC(Cc3ccccc3)CC2)c([N+](=O)[O-])c1 (stereo not drawn)	24%	?	20	-17%	6	-1
OCCN1CCN(C(c2ccc(Cl)cc2Cl)c2sc3nc(-c4ccco4)nn3c2O)CC1 (stereo not drawn)	nt	nt	nt	nt	-4	nt
Cc1nc2ccccc2c2oc(C(=O)NCC3COc4ccccc4O3)cc12 (stereo not drawn)	2%	10µM*	-6	8%	?	-3
COc1ccc(C(=O)Cn2c(C(=O)/C=C/c3ccccc3)nc3ccccc32)cc1	10µM*	?	-10	nt	11	6
Cc1ccc(CN=c2c([N+](=O)[O-])nn(-c3ccc(Cl)cc3)n2O)cc1	75%	?	33	3.3µM*	-21	44*
COc1ccc(NC(=O)Cn2c(=O)n(Cc3nc(-c4ccccc4)no3)c(=O)c3cc4c(cc32)OCO4)c(OC)c1	nt	nt	nt	nt	9	nt

Source: PubChem BioAssay
